Assay outcomes from PubChem BioAssay.
Sampled rows, rich in hits. Any-hit rate of the full collection: about 19%.
TDP1 cell CPT – DT40-hTDP1 cell growth loss with CPT. Potency, µM (highest dose often 46.2 µM), for the others: at the highest dose activity change, negative = growth inhibition, usual class: inhibitors. chicken DT40 Tdp1-/-;hTDP1 cells + 20 nM CPT, ATP luminescence, 48 h. actives 12% (n = 420,000); further: nearly all actives have a fitted effect of over 55% in size
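Cell growth measured by CellTiter-Glo luminescence after a minimum 48 h, 37 C compound exposure with 20 nM CPT in Tdp1-knockout DT40 cells stably expressing hTDP1, seeded 400/well; qHTS titration format.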
TDP1 cell noCPT – qHTS for Inhibitors of human tyrosyl-DNA phosphodiesterase 1 (TDP1): qHTS in cells in absence of CPT; DT40 Tdp1-/- hTDP1 cells, no CPT, ATP luminescence, 48 h; actives 15% (n = 420,000); AID 686978, 2013; Potency, µM (series often up to 46.2 µM), for inactives: at the highest dose activity change, negative = growth inhibition, usual class: inhibitors; further: nearly all actives have a fitted effect of over 55% in size
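Chicken DT40 Tdp1-/- cells stably complemented with human TDP1 were seeded at 400 cells/well with DMSO in place of 20 nM camptothecin. After compound pinning, cells grew at least 48 hr at 37 °C; viability read by CellTiter-Glo luminescence.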
KB-3-1 tox – kills parental KB-3-1 adenocarcinoma cells | KB-3-1 viability, CellTiter-Glo ATP luminescence, 72 h | Potency, µM (top dose mostly 46.1 µM), actives largely listed as cytotoxic | actives 1.4% (n = 400,000); further: nearly all actives have a fitted effect of over 60% in size
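KB-3-1 cells, DMEM (no phenol red) + 10% FBS; compound by pin transfer, 72 h, 37 °C. Readout: CellTiter-Glo luminescence after 10 min. Data normalized, curve-fitted.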
HT1080-NT tox – kills 2HG-producing HT-1080-NT fibrosarcoma cells; HT-1080-NT fibrosarcoma viability, CellTiter-Glo ATP luminescence, 48 h; Potency, µM (titrated, usually from 46.1 µM), without a hit: at the top dose activity, negative = less viability, usual class: cytotoxic; actives 1.6% (n = 360,000); AID 686970;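 further: NT is the 2HG producing partner of a matched IDH1 knockdown line; 0% = DMSO-treated cells and -100% = media-only wells without cells; nearly all actives have a fitted effect of over 55% in size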
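Fibrosarcoma NT cells, 750 per well in 5% FBS RPMI, were exposed to compound for 48 hours. Viability: CellTiter-Glo luminescence.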
HT1080 IDH1KD tx – toxicity to HT-1080 IDH1 knockdown cells (counter line) | AID 686971 | Potency, µM (titrated, usually from 46.1 µM), for the others: top-dose activity, negative = toxicity, hits mostly cytotoxic | actives 2% (n = 360,000) | HT-1080 IDH1 knockdown viability, ATP luminescence, 48 h;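 further: 0% = DMSO wells and -100% = cell-free medium wells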
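Cytotoxicity counter-line: IDH1KD HT-1080, 48 h, CellTiter-Glo. Curves classed by r2, magnitude and activity.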
KB-V1 cytotox – kills drug-selected multidrug resistant KB-V1 cells | KB-V1 MDR cells viability, CellTiter-Glo, 72 h | AID 1347076 | actives 3.4% (n = 400,000) | Potency, µM (titrated, usually from 46.1 µM), hits mostly cytotoxic; further: nearly all actives have a fitted effect of over 60% in size
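Following 72 h at 37 degrees C with compound, KB-V1 cell viability was read by CellTiter-Glo luminescence, medium being phenol-red-free DMEM plus 10% FBS; concentration-response parameters came from normalized, curve-fitted qHTS data.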
An asterisk follows results filed as active; i = inactive; ? = inconclusive; . = not tested or not shown; [ ] = another dose, or the depositor's remark. The call rests on the fitted dose curve; in most records, active means well fitted curve in the direction sought with a large enough effect; inconclusive means small, poorly fitted or top-dose-only effect, or another doubt; inactive means no such curve, though single readings can be large; an effect the other way counts as inactive or inconclusive. Unless noted, on the % scale 0 is the no-effect control and ±100 the full control effect; potency means the concentration at half of the fitted maximal effect.

SMILES	TDP1 cell CPT	TDP1 cell noCPT	KB-3-1 tox	HT1080-NT tox	HT1080 IDH1KD tx	KB-V1 cytotox
CCCCCCCCCCCCCCCCCCNC(=O)OC1CCN(C(=O)OC[C@H](COC(=O)N(Cc2cccc[n+]2CC)C(=O)c2ccccc2OC)OC)CC1	12µM*	12µM*	.	.	.	.
CCCN1C(=O)C(Cc2nc3ccccc3c(=O)n2-c2cccc(C)c2)c2ccccc21 (centres undefined)	?	?	i	.	.	i
COc1ccc(OC)c(N=c2ssnc2Cl)c1	12µM*	12µM*	i	-6%	-2%	i
O=C(CCS(=O)(=O)c1ccc(Cl)cc1)NCCN1C(=O)S/C(=C\c2ccccc2F)C1=O	?	16µM*	i	-10%	-4%	13µM*
O=C(NC1CCN(C(=O)N2c3ccccc3Sc3ccccc32)CC1)c1ccco1	?	21µM*	?	?	21µM*	i
Cc1ccc(C)c(N2CCN(C(=O)CC3Sc4ccccc4NC3=O)CC2)c1 (centres undefined)	18µM*	16µM*	?	?	?	16µM*
CCNc1ncc2nc(CCc3ccccc3)c(=O)n(CCOC)c2n1	10%	-15%	.	.	.	.
O=C(c1cnccn1)N1CCC2(CCCN(c3ccccc3)C2)CC1	-29%	?	.	.	.	.
O=C(Cc1ccc([N+](=O)[O-])cc1)Nc1cccc(C(=O)N2CCCCC2)c1	?	?	?	4%	3%	i
CC(=O)c1cccc(Nc2nc(-c3sc(C)nc3C)cs2)c1	?	?	i	-15%	?	?
COc1ccc(C2OC(=O)CC2C(=O)N2CCN(c3cc(Cl)ccc3C)CC2)cc1OC (centres undefined)	21µM*	?	i	0%	4%	i
COc1c(C)cc(S(=O)(=O)N2CCCC2)c(C)c1C	-22%	?	i	2%	-2%	23µM*
CCC(C)Nc1nc(-c2ccc3c(c2)NC(=O)CO3)cs1 (centres undefined)	23µM*	?	i	-4%	-11%	i
Cc1cc(C)c(NC(=O)Cn2nnc(-c3nc(-c4ccncc4)no3)c2N)c(C)c1	0%	-4%	.	.	.	.
CC(=O)c1ccc(NS(=O)(=O)c2cc3c(cc2C)N(C(C)=O)CCO3)cc1	1%	14%	i	12%	-5%	i
Cc1ccc(N2CCN(C(=O)c3cccn4c(=O)c5ccc(Cl)cc5nc34)CC2C)cc1 (centres undefined)	-27%	2%	i	.	.	i
CC(=O)OC(C)(C)C1Cc2cc3ccc(=O)oc3cc2O1 (centres undefined)	-14%	16%	i	13%	4%	i
Cc1nn2c(C)c(C(=O)NCc3cccc(Br)c3)cnc2c1-c1ccccc1	?	-20%	i	.	.	i
COc1ccc(OC)c(CCNC(=O)C2CCN(c3ncnc4c3nc3n4CCCCC3)CC2)c1	?	?	i	15%	10%	i
Cn1c(=O)c2c(nc(SCC(=O)O)n2Cc2cccc(C(F)(F)F)c2)n(C)c1=O	-3%	-23%	i	1%	0%	i
Cc1nn2c(NCCCN(C)C)c3c(nc2c1-c1ccccc1)CCC3	?	29µM*	i	3%	8%	i
O=C(Nc1nc(-c2cccs2)cs1)c1ccc(S(=O)(=O)N2CCCC2)cc1	?	?	16µM*	?	?	?
CCOc1ccccc1N1CCN(Cc2ccc(OC)c(OC)c2OC)CC1	?	?	i	-3%	-28%	18µM*
O=C(NN=Cc1ccc2c(c1)OCO2)c1ccccc1	-22%	-22%	?	-20%	?	i
CC(=NNC(=O)c1ccncc1)c1ccc(O)cc1O	?	7.3µM*	?	-18%	?	i
SMILES	TDP1 cell CPT	TDP1 cell noCPT	KB-3-1 tox	HT1080-NT tox	HT1080 IDH1KD tx	KB-V1 cytotox
Cn1cc(C(=O)NCCc2ccc(Cl)cc2)c(=O)c2cc(S(=O)(=O)N3CCCCC3)ccc21	-5%	9%	?	.	.	i
NC(=O)CC(NC(=O)c1cccc(Br)c1)c1ccc(NC2CCCCCCCCCCC2)c([N+](=O)[O-])c1 (centres undefined)	2%	-12%	i	15%	-1%	i
CCOc1ccc(CCNC(=O)c2cc3c(=O)[nH]c4ccc(C)cc4c3s2)cc1OCC	4.1µM*	18µM*	i	.	.	i
O=C1C=CC(=O)C(CNc2ccc(C(=O)OCc3ccccc3)cc2)=C1	5.8µM*	4.1µM*	21µM*	16µM*	10µM*	21µM*
O=C(NCC1CCCCC1)c1ccc2sc([C@H]3C[C@H](O)[C@@H](CO)O3)nc2c1	-22%	?	?	2%	4%	i
CC(Sc1nnc(-c2ccccc2)c(-c2ccccc2)n1)C(=O)NCC1CCCO1 (centres undefined)	?	23µM*	i	-15%	1%	i
COC(=O)c1ccc(C(=O)OC)c(NC(=S)N2CCCCC2C)c1 (centres undefined)	-29%	?	i	15%	8%	15µM*
Cc1ccc2[nH]c(=O)c(CN(CCO)Cc3nnnn3CCc3ccccc3)cc2c1	?	-25%	i	0%	-2%	?
O=C1c2ccccc2C(c2nnnn2-c2ccc3c(c2)OCCO3)N1CCc1c[nH]c2ccccc12 (centres undefined)	18µM*	15µM*	i	-16%	?	?
Cn1c(=O)n(C)c2cc([N+](=O)[O-])c(N3CCN(S(=O)(=O)c4ccc(C(C)(C)C)cc4)CC3)cc21	21µM*	?	i	5%	-13%	i
C/C(=N\Nc1ccc(Cl)cc1)c1c(O)cc(C)oc1=O	-2%	-9%	i	?	23µM*	i
O=C(Nc1ccc(-c2nc3ccccc3[nH]2)cc1)c1ccc(-c2ccccc2)cc1	.	.	i	.	.	i
Cc1c(N=C2N=C(NC(=O)Nc3ccc(Cl)cc3)c3ccccc32)c(=O)n(-c2ccccc2)n1C	18µM*	23µM*	i	0%	-20%	i
Cc1csc2nc(COc3ccccc3NC(=O)c3ccccc3Cl)cc(=O)n12	4.6µM*	3.7µM*	i	.	.	?
